Source: PubChem BioAssay (NCATS)
Records with an inconclusive call do not appear. Where a call stands in place of a potency, no number is given. Calls of active or inactive are those of the source. Unless noted, calls come from the whole dose curve; as a rule, active = well fitted curve in the direction sought with a large enough effect; inconclusive = small, poorly fitted or top-dose-only effect, or another doubt; inactive = no such curve, though single readings can be large; an effect the other way counts as inactive or inconclusive.

Assays:
[1] = molecular target: Calcium and integrin-binding protein 1 (Homo sapiens) (UniProt Q99828); assay: Primary qHTS for Identification of Calcium Integrin Binding Protein 1 (CIB1) Competitor (AID 1508620);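 note: GST tagged CIB1 binding a fluorescein labelled alphaIIb integrin peptide tracer; top concentration of the series differs between compounds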
In short: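 Fluorescence polarization competition: CIB1-GST (1 uM final) preincubated with compound 15 min at room temperature, then FITC-labeled alphaIIb peptide (100 nM final) added for another 15 min. Polarization read at Ex 480/Em 540.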

[2] = molecular target: Cytochrome P450 2D6 (Homo sapiens) (UniProt P10635); assay: Cytochrome P450 family 2 subfamily D member 6 (CYP2D6) small molecule antagonists: luciferase biochemical (cell-free) qHTS assay (AID 1645840; active = well fitted curve in the direction sought with a large enough effect in the repeat runs; an effect the other way counts as inactive or inconclusive; note: nearly all actives have a fitted effect of over 55% in size; note: potency is the fitted concentration of half-maximal effect)
In short: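 P450-Glo CYP2D6 system: proluciferin substrate converted by enzyme to luciferin, read by luminescence proportional to activity. Enzyme-substrate mix with compound 10 min at room temperature, then NADPH regeneration 1 h before detection reagent.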

[3] = molecular target: Cytochrome P450 2C9 (Homo sapiens) (UniProt P11712); assay: Cytochrome P450 family 2 subfamily C member 9 (CYP2C9) small molecule antagonists: luciferase biochemical (cell-free) qHTS assay (AID 1645842; active = well fitted curve in the direction sought with a large enough effect in the repeat runs; an effect the other way counts as inactive or inconclusive; note: nearly all actives have a fitted effect of over 55% in size; note: potency is the fitted concentration of half-maximal effect)
In short: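 P450-Glo CYP2C9 system: proluciferin substrate with enzyme in mix containing 0.4% BSA, 10 min at room temperature, then NADPH regeneration solution added and incubated 1 h at 37C. Detection reagent stopped reaction; luminescence read after 20 min as RLU.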

[4] = Primary qHTS for small molecule stabilizers of the endoplasmic reticulum resident proteome: Secreted ER Calcium Modulated Protein (SERCaMP) assay (AID 1508630)
In short: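 The SH-SY5Y reporter protocol was run at 3 concentrations up to 38.3 uM (primary) or 11 concentrations (follow-up): 16 h compound, 100 nM thapsigargin for 4 h, then extracellular luciferase luminescence.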

Sequence of Calcium and integrin-binding protein 1 (Homo sapiens) (Q99828 whole entry, looked up): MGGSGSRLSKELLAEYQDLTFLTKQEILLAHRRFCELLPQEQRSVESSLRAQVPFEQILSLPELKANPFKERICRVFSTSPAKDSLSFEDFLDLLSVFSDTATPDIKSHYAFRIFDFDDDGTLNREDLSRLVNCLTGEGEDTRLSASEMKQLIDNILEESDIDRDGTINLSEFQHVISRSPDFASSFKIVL
Sequence of Cytochrome P450 2D6 (Homo sapiens) (P10635 whole entry, looked up): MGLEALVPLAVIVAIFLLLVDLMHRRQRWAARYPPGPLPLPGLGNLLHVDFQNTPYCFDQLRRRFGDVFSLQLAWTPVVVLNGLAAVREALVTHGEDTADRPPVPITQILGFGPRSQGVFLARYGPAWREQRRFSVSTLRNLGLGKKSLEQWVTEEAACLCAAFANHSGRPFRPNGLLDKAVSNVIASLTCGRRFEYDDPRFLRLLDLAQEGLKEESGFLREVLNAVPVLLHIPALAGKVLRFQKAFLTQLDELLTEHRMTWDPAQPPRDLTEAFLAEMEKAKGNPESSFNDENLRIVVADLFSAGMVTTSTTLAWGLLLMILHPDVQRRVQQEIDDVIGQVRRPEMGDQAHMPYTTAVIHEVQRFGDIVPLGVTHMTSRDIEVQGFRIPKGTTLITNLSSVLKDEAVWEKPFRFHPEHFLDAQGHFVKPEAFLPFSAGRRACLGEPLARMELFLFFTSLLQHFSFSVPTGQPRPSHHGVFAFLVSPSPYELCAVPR
Sequence of Cytochrome P450 2C9 (Homo sapiens) (P11712 whole entry, looked up): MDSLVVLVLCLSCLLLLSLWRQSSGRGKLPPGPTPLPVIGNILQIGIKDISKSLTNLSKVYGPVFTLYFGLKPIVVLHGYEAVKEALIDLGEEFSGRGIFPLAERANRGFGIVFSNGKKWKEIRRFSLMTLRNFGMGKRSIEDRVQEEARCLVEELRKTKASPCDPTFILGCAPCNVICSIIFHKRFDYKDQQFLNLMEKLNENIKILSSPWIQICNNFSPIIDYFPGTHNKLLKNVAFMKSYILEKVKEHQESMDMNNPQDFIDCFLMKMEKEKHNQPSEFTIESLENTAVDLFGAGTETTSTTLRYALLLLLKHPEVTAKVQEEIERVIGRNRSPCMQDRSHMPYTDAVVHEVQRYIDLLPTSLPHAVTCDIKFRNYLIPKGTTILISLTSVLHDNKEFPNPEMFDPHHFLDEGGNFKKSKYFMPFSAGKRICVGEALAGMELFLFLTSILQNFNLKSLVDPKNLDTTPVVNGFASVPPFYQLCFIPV

Row | Structure (SMILES) | Potency [1] | Potency [2] | Potency [3] | Potency [4]
1 | CCc1ccc(OCc2ccccc2C(=O)Nc2ccc3nc(C)cc(N)c3c2)cc1 | inactive | 0.213 µM (active) | 26.8 µM (active) | –
2 | Cc1ccc([C@@H]2O[C@H](CO)[C@@H](O)[C@H](O)[C@@H]2O)cc1Cc1ccc(-c2ccc(F)cc2)s1 | inactive | 23.9 µM (active) | 12 µM (active) | inactive
3 | CC=CC[C@@H](C)C(=O)[C@H]1C(=O)N[C@@H](C(C)C)C(=O)N(C)CC(=O)N(C)[C@@H](CC(C)C)C(=O)N[C@@H](C(C)C)C(=O)N(C)[C@@H](CC(C)C)C(=O)N[C@@H](C)C(=O)N[C@H](C)C(=O)N(C)[C@@H](CC(C)C)C(=O)N(C)[C@@H](CC(C)C)C(=O)N(C)[C@@H](C(C)C)C(=O)N1C | inactive | – | – | inactive
4 | CN(C[C@@H]1COCCO1)S(=O)(=O)Nc1ccc2ccc3ncc(-c4cnn(C)c4)cc3c(=O)c2c1 | inactive | – | 0.477 µM (active) | –
5 | COc1ccc2c(Oc3ccc(NC(=O)c4c(C)n(CC(C)(C)O)n(-c5ccccc5)c4=O)cc3F)ccnc2c1 | inactive | inactive | 23.9 µM (active) | inactive
6 | CC1(C)Cc2c(sc(NC(=S)NC(=O)c3ccccc3)c2C(=O)O)CO1 | inactive | inactive | 19 µM (active) | inactive
7 | Cc1cc(OCCCc2c(C(=O)O)n(Cc3cccnc3)c3c(-c4c(COc5ccc(N6CCN([S+](C)(=O)[O-])CC6)cc5)nn(C)c4C)cccc23)cc(C)c1Cl | – | – | – | inactive
8 | CC(C)OC(=O)CCCC=CC[C@@H]1[C@H](C=C[C@@H](O)COc2cccc(C(F)(F)F)c2)[C@H](O)C[C@@H]1O | inactive | – | – | inactive
9 | O=c1c(O)c(-c2ccc(O)cc2)oc2cc(O)cc(O)c12 | inactive | – | – | inactive
10 | CCOc1ccc(Nc2nc(-c3c(C)nc4ccccn34)cs2)cc1 | inactive | 15.1 µM (active) | 13.5 µM (active) | inactive
11 | COc1ccc(-c2cc(=O)c3c(O)cc(O)cc3o2)cc1O | – | – | – | inactive
12 | CCS(=O)(=O)N1CC(CC#N)(n2cc(-c3ncnc4[nH]ccc34)cn2)C1 | inactive | inactive | inactive | inactive
13 | CC(C)(C)NC(=O)Nc1cccc(Nc2ncc(F)c(NC(C)(C)CO)n2)c1 | inactive | – | 23.9 µM (active) | inactive
14 | Cc1ccn(-c2ccc(-c3ncco3)cc2)c(=O)c1-c1ccc2nc(N)ncc2c1 | inactive | 16.9 µM (active) | – | inactive
15 | O=c1c(-c2ccc(O)cc2)coc2cc(OC3O[C@H](CO)[C@H](O)[C@H](O)[C@H]3O)cc(O)c12 (some centres not stated) | inactive | 30.1 µM (active) | inactive | inactive
16 | O=C1Nc2ccc(Cl)cc2C(C#CC2CC2)(C(F)(F)F)O1 (configuration not stated) | inactive | 16.9 µM (active) | 12 µM (active) | inactive

Row | Structure (SMILES) | Potency [1] | Potency [2] | Potency [3] | Potency [4]
17 | Cc1cccc(Nc2nc(-c3ccncc3)cs2)c1 | inactive | 0.849 µM (active) | 0.268 µM (active) | –
18 | CON=C(C(=O)N[C@@H]1C(=O)N2C(C(=O)OCOC(=O)C(C)(C)C)=C(C=Cc3scnc3C)CS[C@H]12)c1csc(N)n1 | inactive | – | 12 µM (active) | inactive
19 | CC[C@@H]1C=C(C)C[C@H](C)C[C@H](OC)[C@H]2O[C@@](O)(C(=O)C(=O)N3CCCC[C@@H]3C(=O)O[C@H](C(C)=C[C@@H]3CC[C@H](Cl)[C@H](OC)C3)[C@H](C)[C@@H](O)CC1=O)[C@H](C)C[C@H]2OC | inactive | – | – | inactive
20 | Clc1ccc(-c2nc3sccn3c2C=NOCc2ccc(Cl)c(Cl)c2)cc1 | inactive | inactive | 3.79 µM (active) | inactive
21 | Cc1ccc(Nc2cc(-c3cccc(N4C(=O)c5ccccc5C4=O)c3)ncn2)cc1NS(C)(=O)=O | inactive | inactive | 1.07 µM (active) | –
22 | Cn1c(N2CCCCS2(=O)=O)nc(C(=O)NCc2ccc(F)cc2)c(O)c1=O | inactive | inactive | inactive | inactive
23 | NC[C@@H]1O[C@@H](O[C@H]2[C@@H](O)[C@H](O[C@@H]3[C@@H](O)[C@@H](N)C[C@H](N)[C@H]3O[C@H]3O[C@H](CN)[C@@H](O)[C@@H](O)[C@H]3N)O[C@H]2CO)[C@H](N)[C@@H](O)[C@@H]1O | inactive | – | – | inactive
24 | CS(=O)c1ccc(-c2nc(-c3ccc(F)cc3)c(-c3ccncc3)[nH]2)cc1 (configuration not stated) | inactive | 6.74 µM (active) | 0.952 µM (active) | inactive
25 | O=C1NC(=O)C(=Cc2ccc3c(c2)OC(F)(F)O3)S1 | inactive | – | – | inactive
26 | COc1ccc2c(Oc3ccc(NC(=O)c4c(C)n(CC(C)(C)O)n(-c5ccccc5)c4=O)nc3)ccnc2c1 | inactive | inactive | 19 µM (active) | inactive
27 | COc1cc2ncnc(-n3nc(-c4ccccn4)nc3N)c2cc1OC | inactive | 7.56 µM (active) | – | inactive
28 | CC(C)n1nc(-c2ccc3oc(N)nc3c2)c2c(N)ncnc21 | inactive | inactive | – | inactive
29 | NC(CO)(CO)CCc1ccc(Sc2cccc(OCc3ccccc3)c2)cc1Cl | inactive | – | – | inactive
30 | CC(C)C(=O)Nc1ncc(-c2cc(C(F)F)nn2-c2c(Cl)cccc2Cl)s1 | inactive | 10.7 µM (active) | 5.35 µM (active) | inactive
31 | C[C@@H]1CCN(C(=O)CC#N)C[C@H]1N(C)c1ncnc2[nH]ccc12 | inactive | – | inactive | –
